Results from PubChem BioAssay.
Active and inactive are the calls of the source. The rule behind the calls is not given here.

target: Pantothenate synthetase (Mycobacterium tuberculosis (strain ATCC 25618 / H37Rv)) (UniProt P9WIL5); experiment: Recombinant Mtb pantothenate synthetase (PanC) inhibitors, coupled enzyme, confirmatory (AID 375); conditions: coupled enzyme assay; at 10 µM, hits give high values;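 note: 0% = full reaction with vehicle and 100% = no enzyme background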
Sequence (P9WIL5 whole entry, looked up): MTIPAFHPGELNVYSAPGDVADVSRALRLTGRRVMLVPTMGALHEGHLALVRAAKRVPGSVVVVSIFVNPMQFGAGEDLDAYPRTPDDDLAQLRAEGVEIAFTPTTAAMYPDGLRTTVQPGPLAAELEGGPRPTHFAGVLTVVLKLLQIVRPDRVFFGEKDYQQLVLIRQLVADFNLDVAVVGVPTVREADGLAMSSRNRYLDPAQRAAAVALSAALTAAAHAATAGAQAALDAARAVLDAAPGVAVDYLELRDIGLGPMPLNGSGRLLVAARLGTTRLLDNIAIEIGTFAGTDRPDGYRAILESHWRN

Compound	inhibition
COc1ccc(OC)c(N2Cc3cc(C)c(C)cc3C2)c1	3% (inactive)
O=C(Nc1ccc(N2CCN(Cc3ccccc3Cl)CC2)cc1)c1cccnc1	4% (inactive)
COc1cccc2cc(C(=O)Nc3cccnc3N3CCOCC3)c(=O)oc12	0% (inactive)
C=CCNC(=O)CNS(=O)(=O)c1ccc(F)cc1	2% (inactive)
O=C(Nc1sc2c(c1C(=O)NCc1ccco1)CCCC2)c1ccc2c(c1)OCO2	1% (inactive)
O=[N+]([O-])c1cccc2cn[nH]c12	0% (inactive)
c1ccc(Cn2nnnc2CN2CCN(c3ncccn3)CC2)cc1	1% (inactive)
Nc1nc(-c2ccccc2Br)cs1	3% (inactive)
CCCCn1nnnc1SCC(=O)N1CCN(C(=O)c2ccco2)CC1	0% (inactive)
CC(C)Oc1ccc(-c2nn(-c3ccccc3)cc2/C=c2\sc3ncnn3c2=O)cc1	0% (inactive)
CCN(CCCNS(=O)(=O)c1ccc2c(c1)oc(=O)n2C)c1cccc(C)c1	0% (inactive)
CCn1c(=S)ccc2ccc(OC)cc21	0% (inactive)
O=C(NC1CCS(=O)(=O)C1)c1c(NC(=O)C2COc3ccccc3O2)sc2c1CCCC2 (centres undefined)	0% (inactive)
C[N+]1=C2CCCCCN2C(O)(c2ccccc2)C1 (centres undefined)	7% (inactive)
COC(=O)C1=C(C)NC(C)=C(C(=O)OC)C1c1cc2cc(C)ccc2[nH]c1=O	3% (inactive)
CC(C)c1ccc(S(=O)(=O)N2CCN(CCC(=O)Nc3ccc(N(C)C)cc3)CC2)cc1	5% (inactive)
CCCN(CCC)S(=O)(=O)c1ccc(NS(C)(=O)=O)cc1	0% (inactive)
O=C(CSc1ncnc2c1oc1ccccc12)NCc1ccco1	6% (inactive)
c1cc2c(cc1C1CCCN1)OCCCO2 (centres undefined)	2% (inactive)
CCCCn1c(SCC(=O)OCC)nc2c1c(=O)[nH]c(=O)n2C	2% (inactive)

Compound	inhibition
COC(=O)c1ccc(CSc2ncnc3c2nnn3-c2ccc(OC)cc2)o1	0% (inactive)
Cc1nnc(SCc2cccc(Oc3ccccc3)c2)n1N	0% (inactive)
CCCS(=O)(=O)N1CCCC(C(=O)N2CCC(Cc3ccccc3)CC2)C1 (centres undefined)	0% (inactive)
CCOC(=O)c1ccc(COC(=O)c2cc3ccccc3oc2=O)o1	0% (inactive)
CCNc1ccc(C(=O)OCC)cc1NC(=O)c1cc(S(=O)(=O)N2CCOCC2)ccc1C	2% (inactive)
CN(C(=O)c1c(Cl)nc2sccn12)C1CCCCC1	0% (inactive)
CCOC(=O)c1nnn(CC(=O)Nc2cccc(OC)c2)c1C(=O)OCC	9% (inactive)
O=C1CCCC2=C1C1(CCCC1)N=C(Nc1nc3ccccc3s1)N2	10% (inactive)
CCC(C)NCC(O)COCc1ccc(Cl)cc1 (centres undefined)	4% (inactive)
Cc1ccc(CSc2nc3c(c(=O)[nH]2)C(c2ccncc2)C2=C(CCCC2=O)N3)cc1 (centres undefined)	4% (inactive)
COC(=O)c1cc(Br)c(=O)n(-c2ccc(OC)cc2)c1	0% (inactive)
CCOC(=O)C1CSc2[nH]c(=O)sc2C1c1ccccc1 (centres undefined)	0% (inactive)
CCOC(=O)c1[nH]c(C)c(C(=O)Nc2ccccc2F)c1C	3% (inactive)
CCn1c(C)nc2cc(C(=O)OCCC(F)(F)F)ccc21	0% (inactive)
CCOc1ccc(NCc2nnc(SCC(=O)Nc3cc(C)on3)n2-c2ccccc2OC)cc1	13% (inactive)
COc1ccc(OC)c(-c2nnc(SCC(=O)NC3CCCCC3)o2)c1	0% (inactive)
Cc1cccc(Cn2c(=O)n(Cc3ccco3)c(=O)c3ccccc32)c1	0% (inactive)
COC(=O)c1[nH]c2c(c1C)C(=O)CC(c1cc(OC)ccc1OC)C2 (centres undefined)	0% (inactive)
COc1cccc(-c2nc(CS(=O)CC(=O)NCCCOC(C)C)c(C)o2)c1 (centres undefined)	2% (inactive)
